DAX1 inh-1: inhibitors of human orphan nuclear receptor DAX1 (NR0B1). P51843. HEK293 Gal4-DAX1 luciferase reporter, luminescence. inhibition, % at 6.75 µM. 340,000 tested, 0.99% active. AID 504766;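 active = inhibition above the mean over all tested compounds plus 3 SD, cut at about 4.2% in these data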;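 note: 0% = DAX1-transfected cells with DMSO and 100% = empty-vector control cells with DMSO; inhibition shows as a rise in luminescence from relieved DAX1 repression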
Target sequence (P51843 207-470 limits assumed): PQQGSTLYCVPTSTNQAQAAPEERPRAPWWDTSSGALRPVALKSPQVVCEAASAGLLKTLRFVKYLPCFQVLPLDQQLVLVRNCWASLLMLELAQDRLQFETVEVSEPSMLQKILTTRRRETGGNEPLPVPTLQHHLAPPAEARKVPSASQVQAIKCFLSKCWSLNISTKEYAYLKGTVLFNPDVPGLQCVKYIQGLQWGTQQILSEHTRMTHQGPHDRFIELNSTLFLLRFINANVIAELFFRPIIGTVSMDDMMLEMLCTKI
ssDAF12 agonist: activators of S. stercoralis DAF-12 nuclear receptor. 370,000 tested, 1% active. HEK293 ssDAF-12/GRIP1 lit1-tk-luc reporter, luminescence; % of 3 µM dafachronic acid response. activation, % at 6.8 µM. AID 652126;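 active = activation above the mean over all tested compounds plus 3 SD, cut at about 0.9% in these data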;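 note: 0% = DMSO-only wells and 100% = 3 µM delta7-dafachronic acid wells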
hgDAF12 agonist: activates the H. glycines DAF-12 receptor ligand-binding domain. HEK293 GAL4-hgDAF12 UAS-luciferase reporter, agonist luminescence; normalized to butyrate control. activation, % at 6.8 µM. 370,000 tested, 1.8% active;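 active = activation above a cutoff set at the mean of all screened compounds plus 3 SD, cut at about 10% in these data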;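 note: 0% = DMSO wells and 100% = sodium butyrate wells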
Rev-erbA mod: Rev-erb alpha (human) modulation | P20393 | Rev-erbα–FITC-DNA binding, fluorescence polarization, 90 min | activity, % at 10 µM | 370,000 tested, 0.79% active | AID 1259318;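 active = activity above about 14%, limit read from the data; passing the limit was not always enough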;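 note: 0% = DMSO wells with 35 nM protein and 100% = DMSO wells with 750 nM protein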
DAX1 inh-2: DAX1 (NR0B1) inhibition, primary screen. HEK293T StAR-luciferase reporter, SF-1/DAX-1 repression relief. inhibition, % at 6.8 µM. 370,000 tested, 1.1% active. AID 652010;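 active = inhibition above the mean over all tested compounds plus 3 SD, cut at about 3.6% in these data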;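 note: 0% = DAX-1 cells with DMSO and 100% = cells lacking DAX-1 with DMSO; higher inhibition means more luminescence from relief of DAX-1 repression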
hcDAF-12 act: activates DAF-12 receptor from parasite H. contortus | 370,000 tested, 1.4% active | AID 652067 | HEK293 hcDAF-12 lit1-tk-luc reporter, luminescence; 0% DMSO, 100% Δ7-dafachronic acid | activation, % at 6.8 µM;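 active = activation above the mean of all tested compounds plus 3 SD, cut at about 5.5% in these data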;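 note: 100% = response to 3 µM Δ7-dafachronic acid high control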
* marks the source's active call; other numbers are inactive results; nt = no result shown. Most compounds without a hit are left out; they make up all but 4.8% or so of the library.

SMILES	DAX1 inh-1	ssDAF12 agonist	hgDAF12 agonist	Rev-erbA mod	DAX1 inh-2	hcDAF-12 act
CC1C/C(=N/NC(=O)c2cccc(F)c2)c2ccc(O)cc2C1 (stereo not given)	2	-1	13*	-2	0	3
CCOc1ccc2nc(SCC(=O)N3CCCCCC3)c(C#N)cc2c1	2	-1	-1	-2	0	1
COc1ccc(C2Nc3ccccc3C(=O)N2Cc2cccnc2)cc1COc1c(C)cccc1C (stereo not given)	nt	-1	-2	-2	nt	-2
C[C@H]1COc2cc(Br)ccc2S(=O)(=O)N1Cc1cn(Cc2ccc(Br)cc2)nn1	nt	-2	1	12	-1	3
CCc1cccc(CC)c1NC(=S)NCc1nc2ccccc2[nH]1	5.4*	0	1	-4	0	2
Brc1cccc(-c2nc3c4ccccc4ccn3c2Cc2ccsc2)c1	nt	1.8*	5	-8	2	4
COc1ccc(C(=O)Nc2ccc(CN3CCS(=O)(=O)CC3)cc2)cc1	4.4*	-2	-1	-6	1	0
CCOc1ccc(C(=O)N/N=C/c2ccccc2[N+](=O)[O-])cc1	0	-1	10*	-3	3	3
O=c1[nH][nH]cc1C=Nc1ccc(Oc2ccccc2)cc1	0	6.9*	1	1	0	-2
c1ccc(N2CCN(c3ccccc3)C2c2cccs2)cc1	7.7*	-2	7	-4	0	1
O=C(NC1CC2CCCC(C1)N2C(=O)NC1CCCCC1)c1ccc(F)cc1 (stereo not given)	0	0	-2	0	-1	0
CC(=O)Nc1ccc(NC(=O)CSc2nnc(NC(=O)C3CC3)s2)cc1	6.5*	-1	2	-6	-4	2
CC(N)(Cc1ccc(O)c(O)c1)C(=O)O (stereo not given)	nt	nt	nt	-33	nt	nt
CCc1ccc(-c2nc(SCC(=O)NC3CCS(=O)(=O)C3)n[nH]2)cc1 (stereo not given)	3	0	0	-1	3.6*	1
CC1(C)C2CCC1(C(=O)O)c1nc3ccccc3nc12 (stereo not given)	4.8*	-1	0	-1	0	-2
O=C(Nc1sc2c(c1C(=O)O)CCCC2)c1ccc(F)cc1	-1	-1	-1	0	0	0
c1ccc(-c2cnc(-c3ccccc3)nc2)cc1	2	1	11*	-3	2	5
O=C(COC(=O)c1ccc(Cl)c([N+](=O)[O-])c1)Nc1ccccc1OC(F)F	4.7*	-1	1	-1	0	2
COc1ccc2c(c(-c3ccccc3)cn2C)c1-c1ccccc1	nt	-1	1	-5	0	1
C=CCOC(=O)C1=C(C)OC(N)=C(C#N)C1c1ccco1 (stereo not given)	8.4*	-1	-1	1	0	-1
C=CCN1[C@H](Cc2ccccc2)COc2cc(N3CCSCC3)ccc2S1(=O)=O	nt	-2	3	7	-2	-2
O=C(c1cc(-c2cccc(Cl)c2)on1)N1CCOCC1	0	1	11*	6	1	1
CN(CCOc1ccc(Cl)cc1)CC(O)c1ccccc1 (stereo not given)	4.3*	-1	1	-1	0	0
Clc1cccc(Cc2c(-c3cccc(Cl)c3)nc3c4ccccc4ccn23)c1	nt	1.1*	3	-5	1	4
Cc1ccc(/C=C2\SC(=S)N(Cc3ccccc3)C2=O)o1	1	-1	1	-1	0	-1
SMILES	DAX1 inh-1	ssDAF12 agonist	hgDAF12 agonist	Rev-erbA mod	DAX1 inh-2	hcDAF-12 act
C=C(C)C1(O)OC(=O)C=C1OC (stereo not given)	4	0	0	2	2	6.5*
COC(=O)[C@]12C[C@H](CC(=O)N3CCCC3)C(=O)N(CCC3=CCCCC3)C1=C[C@H](C(C)C)O[C@@H]2C1CC1	nt	-1	1	-5	0	-5
FC(F)(F)c1ccc(Cn2ccc3ccc(-c4ccc5ccn(Cc6ccc(C(F)(F)F)cc6)c5c4)cc32)cc1	nt	-1	4	9	-1	0
CN1c2ccccc2Oc2nnc(N3CCN(Cc4ccccc4)CC3)cc21	-3	-2	10*	-1	0	-1
O=C(Nc1ccc(N2C(=O)[C@@H]3[C@H](C2=O)[C@@H]2C=C[C@H]3C2)c(Cl)c1)c1ccccn1	nt	0	12*	1	nt	4
CCOc1cc(/C=N/Nc2ccccc2Cl)ccc1OCC(=O)O	-1	0	0	-15	2	6.3*
Cc1ccc(NC(=O)C2CC3CCC2C3)c(C)c1 (stereo not given)	nt	0	9	-2	nt	-3
C[C@@H]1CN([C@H](C)CO)C(=O)CCCn2nncc2CO[C@H]1CN(C)C(=O)c1ccccc1	0	-1	13*	11	0	0
Oc1ccc(-c2csc(Nc3ccccn3)n2)c(O)c1	4.6*	1	9	6	1	4
Cc1ccccc1CS(=O)(=O)Cc1ccc(C(=O)Nc2cccc(Cl)c2F)o1	nt	-2	1	5	-2	-3
COc1ccc(NC(=O)OCCN2CCCC23CCC(c2ccccc2)CC3)cc1 (stereo not given)	nt	-2	1	2	nt	-1
Clc1ccc(-c2nnc(SCc3nc4ccccc4[nH]3)o2)c(Cl)c1	0	0	-1	11	-1	2
ON=C1c2ccccc2-c2ccccc21	1	-1	4	-1	1	2
O=C(NCC(=O)N1CCN(c2ccccc2)CC1)c1ccc(Cl)cc1	4.9*	-1	-3	5	0	-2
CCN1CCN(C(=O)c2cc3c(=O)n(C)c4ccccc4c3n2C)CC1	5.8*	-1	-1	0	2	2
O=C(Nc1nnc(-c2ccco2)s1)C1CC1	2	-1	3	-3	1	0
O=C(O)c1ccc2c(c1)C(=O)N(CCc1c[nH]c3ccccc13)C2=O	1	0	3	-3	0	5.8*
Cc1c(C(=O)NCCCN2CCOCC2)oc2ccc(S(=O)(=O)N3CCOCC3)cc12	0	-1	-5	6	0	0
